HPGD block: HPGD (human) dehydrogenase inhibition. 4.3% of 150,000 active. Potency, µM, actives largely listed as inhibitors. purified HPGD, NADH fluorescence kinetic, PGE2 substrate. AID 894; active = well fitted inhibition curve with a large enough effect, not every such curve was filed as active; inconclusive = small, poorly fitted or top-dose-only effect, or another doubt; inactive = no such curve, though single readings can be large or run the other way
Target sequence (P15428 whole entry, looked up): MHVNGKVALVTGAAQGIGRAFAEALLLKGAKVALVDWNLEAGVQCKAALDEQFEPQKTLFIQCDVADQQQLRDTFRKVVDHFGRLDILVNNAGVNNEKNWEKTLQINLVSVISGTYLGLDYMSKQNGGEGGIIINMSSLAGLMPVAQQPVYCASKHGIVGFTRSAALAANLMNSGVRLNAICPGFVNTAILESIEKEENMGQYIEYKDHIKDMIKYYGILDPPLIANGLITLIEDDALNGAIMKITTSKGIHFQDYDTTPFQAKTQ
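NADH formation kinetics: reaction with 30 uM PGE2 and 1 mM NAD+ (final), 20 nM enzyme, Tris-HCl pH 8 with Tween 20, after 15 min compound preincubation at room temperature. Fluorescence change, last versus first of five reads.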
PNC inhibitor: inhibitors of perinucleolar compartment assembly; activity change (PNC), negative = inhibition, % at 10 µM; 3.1% of 140,000 active; PC3M PTB-GFP, PNC prevalence imaging, 16 h; hits give low values; AID 2417;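 active = readout at or below -70, meaning at least 70% loss of cells showing the perinucleolar compartment, a nuclear body marking cancer cells; inconclusive = readout between -30 and a set limit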
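Read-out is percentage of cells bearing a perinucleolar compartment, from automated 20x imaging of fixed, Hoechst-stained PC3M PTB-GFP cells. Cells were seeded 4 h, then exposed 16 h to compound (23 nl of library stock) in duplicate plates.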
15-hLO-2 inh: inhibitors of human 15-lipoxygenase 2 (ALOX15B); O15296; purified 15hLO-2, xylenol orange hydroperoxide absorbance; Potency, µM (doses to about 57.1 µM), most hits filed as inhibitors; 0.56% of 110,000 active; note: nearly all actives have a fitted effect of over 60% in size
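Purified human 15hLO-2 (50 nM) preincubated 15 min with compound, then 45 uM arachidonic acid for 90 min at RT in 25 mM Hepes pH 7.5, 0.01% Triton X-100. Hydroperoxide detected by Fe-xylenol orange; 573/405 nm absorbance ratio.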
12-hLO inh: 12-hLO (ALOX12) enzyme inhibition. 0.12% of 150,000 active. Potency, µM (titrated, usually from 57.1 µM), usual class: inhibitors. purified 12-hLO, xylenol orange hydroperoxide absorbance; note: nearly all actives have a fitted effect of over 55% in size
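Purified human 12hLO (150 nM), preincubated 15 min with compound, then 40 uM arachidonic acid for 30 min, room temperature, Hepes pH 7.0 with 0.01% Triton X-100. Hydroperoxide detected by ferrous iron/xylenol orange; 573/405 nm absorbance ratio gives reaction progress.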
IMPase inh: IMPase inhibition in cells; 120,000 tested, under 10 active; AID 901; inhibition (IP1 accumulation), % at 46.1 µM; P97697; CHO-M1 cells, IP1 accumulation, HTRF TR-FRET ratio; active = well fitted curve in the direction sought with a large enough effect in the signal ratio, not every such curve was filed as active; inconclusive = small, poorly fitted or top-dose-only effect, or a change in a side signal; inactive = no such curve, though single readings can be large or run the other way; the % refers to the signal ratio;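 note: cells stimulated with carbachol in lithium chloride buffer; higher means more IMPase inhibition seen as more IP1 and lower FRET ratio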
Target sequence (P97697 whole entry, looked up): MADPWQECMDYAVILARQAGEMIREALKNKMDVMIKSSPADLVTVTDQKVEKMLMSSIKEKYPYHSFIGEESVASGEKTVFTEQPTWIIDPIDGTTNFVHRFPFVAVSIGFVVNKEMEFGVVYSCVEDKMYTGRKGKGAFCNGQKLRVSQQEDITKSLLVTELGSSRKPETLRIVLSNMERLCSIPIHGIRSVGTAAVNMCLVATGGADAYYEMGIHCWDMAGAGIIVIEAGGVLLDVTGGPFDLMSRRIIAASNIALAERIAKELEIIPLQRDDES
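Elevated IP1 in lysates lowers TR-FRET signal (665/620 ratio and 620 channel reported). Cells were CHO-M1, given carbachol (50 uM as added) plus 50mM LiCl, pH 7.4, 30 min, 37C; compounds titrated up to 46 uM; AC50 by Hill equation.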
IMPase Li inh: cell-permeable IMPase inhibitors with lithium potentiation; CHO-M1 cells, IP1 TR-FRET (IP-One), carbachol + lithium; AID 1457; Potency, µM (series often up to 59.4 µM), usual class: inhibitors; 0.35% of 210,000 active;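 note: IP1 builds up when IMPase is blocked and the TR-FRET signal falls; nearly all actives have a fitted effect of over 50% in size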
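Concentration–response in CHO-M1 cells, lithium-potentiated; 30 min at 37C. IP1 detected by competitive TR-FRET after 10 min lysis at RT. Hill-fitted AC50.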
Hits are given with their value; [ ] = remark or other dose. The list is not random: actives were taken first. Their share in the collection is about 5.4%. Unless noted, calls come from the whole dose curve; as a rule, active = well fitted curve in the direction sought with a large enough effect; inconclusive = small, poorly fitted or top-dose-only effect, or another doubt; inactive = no such curve, though single readings can be large; an effect the other way counts as inactive or inconclusive.

For N#Cc1c(NC(=S)NC(=O)c2ccccc2)sc2c1CCCC2 the results were HPGD block 25µM, PNC inhibitor inconclusive, 12-hLO inh inactive and IMPase Li inh inactive.
For COc1cccc(-c2nc(SCC(=O)NCC3CCCO3)c(-c3ccc(Cl)cc3)[nH]2)c1 (stereo not given) the results were IMPase inh inactive.
Screening C[C@H](NC(=O)c1ccc(Cl)c(Cl)c1)c1ccc(-c2ccccc2)cc1 returned HPGD block inactive, 15-hLO-2 inh inactive[11.4 µM], 12-hLO inh inactive[11.4 µM] and IMPase Li inh inactive.
For COc1ccc(C2=NOC(C(=O)NCc3cccs3)C2)cc1OC (stereo not given) the results were HPGD block inactive, PNC inhibitor inactive, 15-hLO-2 inh inactive, 12-hLO inh inactive, IMPase inh inactive and IMPase Li inh inactive.
For CCOc1ccc(C(c2c(NC(=O)c3ccccc3)sc(C)c2C)N2CCN(C)CC2)cc1 (stereo not given) the results were HPGD block inconclusive, PNC inhibitor -81, 12-hLO inh inactive, IMPase inh inactive and IMPase Li inh inactive.
`Cc1cc(=O)c2cccc(Br)c2[nH]1` gave HPGD block inactive, PNC inhibitor -100, 12-hLO inh inactive, IMPase inh inactive and IMPase Li inh inactive.
CCN(CCCNC(=O)COc1cc(=O)n(CC)c2ccccc12)c1ccccc1 was read as HPGD block inactive, PNC inhibitor -100, 12-hLO inh inactive, IMPase inh inactive and IMPase Li inh inactive.
CCCOc1ccc(-c2cc(C(F)(F)F)c(C#N)c(SCCC(=O)O)n2)cc1 was read as IMPase inh inactive.
For O=C(Nc1nnc(CSCc2ccccc2F)s1)c1cccc([N+](=O)[O-])c1 the results were HPGD block inconclusive, PNC inhibitor -100, 12-hLO inh inactive, IMPase inh inactive and IMPase Li inh inactive.
`CCCOCC1CC2(CC(C)(c3csc(N)n3)OC2=O)C(=O)O1` (stereo not given) gave HPGD block inactive, PNC inhibitor -119, 12-hLO inh inactive, IMPase inh inactive and IMPase Li inh inactive.
For O=C(NCCc1cn2ccsc2n1)c1cccs1 the results were HPGD block 25µM, PNC inhibitor inactive, 15-hLO-2 inh inactive, 12-hLO inh inactive, IMPase inh inactive and IMPase Li inh inactive.
C=CCn1c(-c2csc3c2CCC(C)C3)n[nH]c1=S (stereo not given) was read as HPGD block 20µM, PNC inhibitor inconclusive, 12-hLO inh inactive and IMPase Li inh inactive.
Screening C[N+](C)(C)C(C1=CCCC1=O)c1ccccc1 (stereo not given) returned HPGD block inactive and IMPase Li inh inactive.
Screening CCCn1c(-c2ccc(F)cc2)nc2c(NCCN3CCOCC3)nc(C)nc21 returned HPGD block inactive, 15-hLO-2 inh inactive, 12-hLO inh inactive and IMPase Li inh inactive.
Screening COc1ccccc1N1CCN(C(=O)CSc2nc3ccccc3o2)CC1 returned HPGD block inactive, PNC inhibitor -82, 15-hLO-2 inh inconclusive, 12-hLO inh inactive, IMPase inh inactive and IMPase Li inh inactive.
`C[C@H](CC(=O)O)C(C(=O)O)C(=O)O` gave HPGD block inactive, 15-hLO-2 inh inactive[11.4 µM], 12-hLO inh inactive[11.4 µM] and IMPase Li inh inactive.
`COC(=O)c1ccc(C2Nc3c(C)cccc3-c3cc(C)nn32)cc1` (stereo not given) gave IMPase inh inactive.
`NCCSCCc1ccccc1` gave HPGD block inactive, 15-hLO-2 inh inactive[11.4 µM], 12-hLO inh inactive[11.4 µM] and IMPase Li inh inactive.
For CC1=C(C(=O)O)N2C(=O)C(NC(=O)C(N)c3ccc(O)cc3)C2SC1 (stereo not given) the results were HPGD block inactive, 15-hLO-2 inh inactive, 12-hLO inh inactive and IMPase Li inh inactive.
For CCc1ccccc1NC(=O)c1nnn(CC(=O)Nc2cccc(C)c2)c1N the results were HPGD block inactive, PNC inhibitor inactive, 15-hLO-2 inh inactive, 12-hLO inh inactive, IMPase inh inactive and IMPase Li inh inactive.
For C[N+](C)(C)CCOP(=O)(O)OP(=O)([O-])OC[C@H]1O[C@@H](n2ccc(N)nc2=O)[C@H](O)[C@@H]1O the results were HPGD block inactive, PNC inhibitor -105, 12-hLO inh inactive and IMPase Li inh inactive.
`Cc1nn(-c2ccccc2)c2sc(C(=O)N3CCCCC3)cc12` gave HPGD block 4µM, PNC inhibitor inactive, 15-hLO-2 inh inactive, 12-hLO inh inactive, IMPase inh inactive and IMPase Li inh inactive.
For NCCC[C@@H](CC(=O)N[C@@H]1CCCC[C@H]1C(=O)N[C@H](CC(=O)N[C@@H](CCC(=O)O)CC(=O)O)Cc1ccccc1)NC(=O)C[C@H](Cc1c[nH]c2ccccc12)NC(=O)[C@@H]1CNCC[C@H]1N the results were HPGD block inactive, 12-hLO inh inactive and IMPase Li inh inactive.
O=C(O)[C@H]1O[C@H]1C(=O)O was read as HPGD block inactive, 15-hLO-2 inh inactive[11.4 µM], 12-hLO inh inactive[11.4 µM] and IMPase Li inh inactive.
Screening Cc1ccc(N)c2c1OCCC2=O returned HPGD block inactive, PNC inhibitor -118, 12-hLO inh inactive and IMPase Li inh inactive.
Screening O=S1(=O)N=C(Nc2nncs2)c2ccccc21 returned HPGD block 28µM, PNC inhibitor inactive, 15-hLO-2 inh inactive, 12-hLO inh inactive, IMPase inh inactive and IMPase Li inh inactive.
Screening CC1=Nc2cc(C(=O)NCCc3ccc(Cl)cc3)ccc2Sc2ccc(C)cc21 returned IMPase inh inactive.
O=C(O)CCN1C(=O)c2ccc(NC(=O)CSc3ccccc3)cc2C1=O was read as HPGD block 20µM, PNC inhibitor inactive, 12-hLO inh inactive, IMPase inh inactive and IMPase Li inh inactive.
`CCOC(=S)SCC(=O)N1CCc2cc(OC)ccc2C1C1C(=O)CCCC1=O` (stereo not given) gave HPGD block inactive, PNC inhibitor -99, 12-hLO inh inactive, IMPase inh inactive and IMPase Li inh inactive.
For Cc1ccccc1-c1cncnc1Nc1ccccc1 the results were 15-hLO-2 inh inactive and IMPase Li inh inactive.
Screening COC(=O)CSc1nc2sc3c(c2c(=O)n1-c1ccc(C)cc1)CC(C(C)C)OC3 (stereo not given) returned IMPase inh inactive.
Screening O=C(Cc1cccs1)N1CCCC(c2nc3c(nnn3Cc3cccc(Cl)c3)c(=O)[nH]2)C1 (stereo not given) returned HPGD block 6.3µM, PNC inhibitor inactive, 15-hLO-2 inh inactive, 12-hLO inh inactive, IMPase inh inactive and IMPase Li inh inactive.
`CCCCOc1ccc(-c2nc(-c3cccnc3)no2)cc1` gave HPGD block inactive, PNC inhibitor inconclusive, 15-hLO-2 inh inactive, 12-hLO inh inactive, IMPase inh inactive and IMPase Li inh inactive.

High-throughput results: PubChem BioAssay, National Center for Advancing Translational Sciences (NCATS)
